ALOX12 inhib: blocks human 12-lipoxygenase activity; AID 1452; purified 12-hLO, xylenol orange hydroperoxide absorbance; P18054; 0.12% of 150,000 active; Potency, µM (highest dose often 57.1 µM), for inactives: at the top dose activity change, negative = inhibition, usual class: inhibitors; also: potency is read from the fitted curve at half-maximal effect; nearly all actives have a fitted effect of over 55% in size
Target sequence (P18054 whole entry, looked up): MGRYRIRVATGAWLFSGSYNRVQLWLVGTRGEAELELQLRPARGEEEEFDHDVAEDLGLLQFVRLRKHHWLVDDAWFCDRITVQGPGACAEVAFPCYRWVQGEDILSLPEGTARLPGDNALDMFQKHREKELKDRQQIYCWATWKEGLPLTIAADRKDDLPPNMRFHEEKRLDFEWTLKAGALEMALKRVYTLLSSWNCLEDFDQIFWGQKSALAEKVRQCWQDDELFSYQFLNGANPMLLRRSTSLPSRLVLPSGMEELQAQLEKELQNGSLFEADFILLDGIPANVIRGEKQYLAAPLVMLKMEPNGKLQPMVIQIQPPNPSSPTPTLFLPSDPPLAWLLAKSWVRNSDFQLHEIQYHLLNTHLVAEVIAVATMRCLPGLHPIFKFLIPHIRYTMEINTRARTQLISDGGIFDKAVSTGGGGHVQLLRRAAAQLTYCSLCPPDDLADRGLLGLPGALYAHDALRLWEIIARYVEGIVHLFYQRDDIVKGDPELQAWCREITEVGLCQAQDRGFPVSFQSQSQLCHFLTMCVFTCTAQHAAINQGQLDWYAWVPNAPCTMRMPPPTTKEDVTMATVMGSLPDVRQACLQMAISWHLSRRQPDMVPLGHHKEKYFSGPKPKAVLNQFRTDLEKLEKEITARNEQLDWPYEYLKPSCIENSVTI
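Purified human 12hLO (150 nM), preincubated 15 min with compound, then 40 uM arachidonic acid for 30 min, room temperature, Hepes pH 7.0 with 0.01% Triton X-100. Hydroperoxide detected by ferrous iron/xylenol orange; 573/405 nm absorbance ratio gives reaction progress.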
HPGD inh: HPGD (human) dehydrogenase inhibition | P15428 | purified HPGD, NADH fluorescence kinetic, PGE2 substrate | Potency, µM, without a hit: at the highest dose activity change, negative = inhibition, actives largely listed as inhibitors | 4.3% of 150,000 active | AID 894; active = well fitted inhibition curve with a large enough effect, not every such curve was filed as active; inconclusive = small, poorly fitted or top-dose-only effect, or another doubt; inactive = no such curve, though single readings can be large or run the other way; also: potency is read from the fitted curve at half-maximal effect
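20 nM HPGD preincubated 15 min at room temperature with compound in 50 mM Tris-HCl pH 8, 0.01% Tween 20. Started with 1 mM NAD+ and 30 uM prostaglandin E2; NADH fluorescence (360/450 nm) read 5 times over 30-s intervals, last minus first.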
IMPase Li inh: cell-permeable IMPase inhibitors with lithium potentiation; AID 1457; Potency, µM (highest dose often 59.4 µM), without a hit: at the highest dose activity, negative = IMPase inhibition, hits mostly inhibitors; CHO-M1 cells, IP1 TR-FRET (IP-One), carbachol + lithium; 0.35% of 210,000 active;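 also: IP1 builds up when IMPase is blocked and the TR-FRET signal falls; potency is read from the fitted curve at half-maximal effect; plate controls were basal vehicle for no effect and high inhibitor control for full effect; nearly all actives have a fitted effect of over 50% in size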
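Steps: plate 2000 CHO-M1 cells per well and culture 16–30 h; add compound and lithium; incubate 30 min, 37C; add d2-IP1 tracer and Eu cryptate anti-IP1 antibody in lysis buffer; read after 10 min at room temperature.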
ALDH1A1 block: inhibitors of human aldehyde dehydrogenase 1A1; Potency, µM (series often up to 75.3 µM), without a hit: at the highest dose activity, negative = inhibition, actives largely listed as inhibitors; Purified ALDH1A1, NADH fluorescence, propionaldehyde substrate; AID 1030; 7.3% of 220,000 active; active = well fitted inhibition curve with a large enough effect, not every such curve was filed as active; inconclusive = small, poorly fitted or top-dose-only effect, or another doubt; inactive = no such curve, though single readings can be large or run the other way;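 also: potency is read from the fitted curve at half-maximal effect; plate controls were no enzyme wells and a reference inhibitor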
IMPase cell inh: cell-permeable inhibitors of inositol monophosphatase (IMPase). inhibition (IP1 accumulation), % at 46.1 µM. CHO-M1 cells, IP1 accumulation, HTRF TR-FRET ratio. P97697. 120,000 tested, under 10 active; active = well fitted curve in the direction sought with a large enough effect in the signal ratio, not every such curve was filed as active; inconclusive = small, poorly fitted or top-dose-only effect, or a change in a side signal; inactive = no such curve, though single readings can be large or run the other way; the % refers to the signal ratio;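 also: cells stimulated with carbachol in lithium chloride buffer; plate controls were DMSO basal wells for no effect and reference inhibitor wells for full effect; higher means more IMPase inhibition seen as more IP1 and lower FRET ratio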
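Seeded CHO-M1 cells were dosed with compound at up to 46 uM, stimulated with carbachol for 30 min, then lysed in IP-One detection reagents. Higher IP1 lowers the TR-FRET signal.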
NPSR antagonist: blocks cAMP signaling of the human neuropeptide S receptor; Q6W5P4; CHO-NPSR cells, cAMP TR-FRET, antagonist mode; Potency, µM (doses to about 38.3 µM), for the others: at the top dose activity change, negative = inhibition, most hits filed as inhibitors; 1% of 220,000 active; AID 1461; also: potency is read from the fitted curve at half-maximal effect; nearly all actives have a fitted effect of over 50% in size
Active calls of the source: *; ? = inconclusive; · = not tested or not shown; [ ] = another dose, or the depositor's remark. The list is not random: actives were taken first. Their share in the collection is about 8.9%. Unless noted, calls follow the shape of the dose curve; as a rule, active = well fitted curve in the direction sought with a large enough effect; inconclusive = small, poorly fitted or top-dose-only effect, or another doubt; inactive = no such curve, though single readings can be large; an effect the other way counts as inactive or inconclusive. Unless noted, % is scaled to controls: 0 for no effect and ±100 for the full control effect.

SMILES	ALOX12 inhib	HPGD inh	IMPase Li inh	ALDH1A1 block	IMPase cell inh	NPSR antagonist
Cn1c(=O)c2c(nc(-n3ccnc3)n2Cc2ccccc2)n(C)c1=O	-2%	-14%	15%[38.3 µM]	10µM*	9	2%[46.1 µM]
CCOC(=O)c1sc2nc3n(c(=O)c2c1C)CCC(C)CC3 (stereo unspecified)	-2%	25µM*	35%[38.3 µM]	11µM*	0	?
COc1ccc(CN(Cc2ccc(C(=O)O)cc2)C(=S)Nc2cc(C)cc(C)c2)cc1OC	·	·	-5%	5%	·	-40%
CCn1c(C)cc(/C=C2\NC(=O)N(Cc3ccccc3)C2=O)c1C	-16%	-13%	3%[38.3 µM]	8.9µM*	2	-15%[46.1 µM]
O=C(CSc1cc(Cl)ccc1Cl)NCC1CCCO1 (stereo unspecified)	-2%	6.3µM*	0%	5%	3	-6%[46.1 µM]
C/C(CC(=O)Nc1cccc(Cl)c1Cl)=N\NC(=O)c1ccccc1C	·	·	6%	8.9µM*	·	28%
CC(C)N(Cc1cnn(C)c1)Cc1nc(-c2ccc(Cl)cc2)no1	·	·	16%	-3%	·	12%
CCOc1ccccc1N1C(=O)CC(Nc2ccc(N3CCOCC3)cc2)C1=O (stereo unspecified)	?	-16%	22%[38.3 µM]	7.9µM*	1	-10%[46.1 µM]
O=C(C(NS(=O)(=O)c1cccs1)c1ccccc1)N1CCN(c2ccccc2)CC1 (stereo unspecified)	-3%	-11%	-4%[38.3 µM]	?	4	-26%[46.1 µM]
O=C(CC(c1cccs1)S(=O)(=O)c1ccccc1)c1ccc(F)cc1 (stereo unspecified)	3%	-1%	5%	25µM*	·	11%
O=C(CSCc1c(Cl)cccc1Cl)NN=C1CCCC1	·	·	-19%	1.6µM*	·	8%
Cc1ccc(/C=C2/NC(=O)N(Cc3ccc(Br)cc3)C2=O)o1	-29%	?	4%	13µM*	·	-25%
COc1ccccc1NC(=O)CCc1nc2ccccc2s1	·	·	-6%	1%	·	-6%
O=C(CSc1ccc(-c2cccnc2)nn1)N1CCCCCC1	·	·	7%	-11%	·	8%
CC1=NN2C(=N)/C(=C\c3cc(C)n(-c4ccc(C)cc4)c3C)C(=O)N=C2S1	·	·	·	·	·	13µM*
CCN(CC(=O)NCc1cccs1)c1ccc(S(=O)(=O)N2CCCC2)cn1	·	·	7%	2.5µM*	·	3%
CC1CN(C(=O)N[C@@H](Cc2ccccc2)C(=O)O)CC(C)O1 (stereo partly specified)	-3%	-1%	0%[38.3 µM]	13%	12	-4%[46.1 µM]
Cc1ccc(-c2nn(C)c(=O)c3ccccc23)cc1CN1CCOCC1	-3%	-10%	4%[38.3 µM]	10%	4	-12%[46.1 µM]
CCCSc1nc2c(cnn2-c2ccc(F)cc2)c(=O)[nH]1	-1%	-4%	21%[38.3 µM]	-1%	2	-21%[46.1 µM]
O=C(CC1(O)C(=O)N(C/C=C/c2ccccc2)c2ccccc21)c1ccccn1 (stereo unspecified)	-5%	·	·	0.79µM*	13	22%[46.1 µM]
Cc1cc(C)c(NC(=O)NC2CCCCC2)c(C)c1	3%	-8%	2%	13%	·	13%
CCOC(=O)CSC1=C(C#N)C(c2ccc(Cl)cc2)C(C(=O)OC)C(=O)N1 (stereo unspecified)	-15%	-26%	33%[38.3 µM]	25µM*	?	-27%[46.1 µM]
CN(C(=O)c1ccccc1C(=O)OCC(=O)NCc1ccccc1)C1CCCCC1	3%	-3%	4%	-6%	·	13%
CC1=NNC(=O)/C1=C\c1cn(-c2ccccc2)nc1-c1ccc(Cl)cc1	-8%	-11%	29%[38.3 µM]	-2%	7	2.5µM*
C/C(=N\NC(=O)c1ccn(C)n1)c1ccc(NC(=O)C2CCCC2)cc1	0%	14µM*	7%	3%	·	15%
SMILES	ALOX12 inhib	HPGD inh	IMPase Li inh	ALDH1A1 block	IMPase cell inh	NPSR antagonist
CC1CCC(NC(=O)CN2CCC(n3nnc4cc(F)ccc43)CC2)CC1 (stereo unspecified)	-3%	-7%	22%[38.3 µM]	-9%	-5	-11%[46.1 µM]
CCCCN1C(=O)C(O)(CC(=O)c2ccco2)c2cc(Br)ccc21 (stereo unspecified)	-2%	2%	4%	8.9µM*	4	0%
Cn1c(-[n+]2c(-c3ccccc3)cc(-c3ccccc3)cc2-c2ccccc2)nc2c([N+](=O)[O-])cccc21	-1%	-3%	13%	-13%	·	7.9µM*
O=C(c1ccc2ccccc2c1)N1CCN(c2ccc([N+](=O)[O-])c(N3CCOCC3)c2)CC1	-7%	-17%	-8%[38.3 µM]	?	-2	-23%[46.1 µM]
CCN(CC)S(=O)(=O)c1cccc(C(=O)N/N=C/c2ccccc2OCC(=O)O)c1	·	·	6%	-10%	·	6%
CC12CN3CC(C)(CN(C1)C3c1ccc3c(c1)OCO3)C2 (stereo unspecified)	·	·	8%	-9%	·	6%
C=CCC1C=CCC(CC=C)N1C(=O)c1ccccc1[N+](=O)[O-] (stereo unspecified)	0%	-11%	1%	-16%	·	-8%
Brc1cccc(OCCCN2CCCCCC2)c1	·	·	18%	13µM*	·	-18%
O=C(Nc1nnc(C23CC4CC(CC(C4)C2)C3)s1)c1ccco1	0%	-12%	28%[38.3 µM]	1%	10	-9%[46.1 µM]
C=CCn1c(C(c2ccccc2)c2ccccc2)n[nH]c1=S	-1%	25µM*	-3%	6%	·	-5%
CCOc1ccc(Nc2nc(Nc3ccc(O)cc3)nc(C)c2[N+](=O)[O-])cc1	·	·	2%	-5%	·	5%
CCOc1ccc(Cc2n[nH]c(=S)n2N)cc1	-2%	?	1%	?	·	7%
O=S(=O)(c1ccccc1)N1CCC2(CCCN(C(c3ccccc3)c3ccccc3)C2)CC1	1%	-3%	13%	12%	·	·
COc1ccc(NC(=O)CSc2ncccc2C(=O)OC(C)C)cc1OC	-5%	-14%	29%[38.3 µM]	0.079µM*	9	-17%[46.1 µM]
COc1ccc(CCNc2nc3ccccc3n3nnnc23)cc1OC	-4%	-14%	10µM*	8%	1	?
COc1cccc(C(=O)N2c3ccccc3Sc3ccccc32)c1	1%	14µM*	-5%	3%	3	-19%
CCOC(=O)N1CCN(c2ccc(C(=O)c3ccccc3)cc2F)CC1	-10%	28µM*	-4%[38.3 µM]	?	3	?
CN(C)c1ccc(NC(N)=S)cc1	-7%	-8%	30%	12µM*	·	-36%
COc1ccccc1Cn1cccc1C=O	·	·	5%	14µM*	·	6%
COc1ccc(C2=C(Nc3ccccc3)c3ccccc3C2=O)cc1	1%	-7%	14%	10%	-9	-1%

Screening data as filed in PubChem BioAssay.
